DRV1 agonist – GPR32 (DRV1) agonism, beta-arrestin recruitment | CHO-K1 GPR32 beta-arrestin PathHunter luminescence, 90 min; zero percent set by DMSO-only wells | activation, % at 76.9 µM | O75388 | 2.5% of 48,000 active;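 active = activation of at least 60% and not above a set upper limit, about 1 call in 100 departs from these limits; inconclusive = activation of 40% to 60%, or above that upper limit; inactive = activation under 40%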; also: 0% is about no effect
Target sequence (O75388 whole entry, looked up): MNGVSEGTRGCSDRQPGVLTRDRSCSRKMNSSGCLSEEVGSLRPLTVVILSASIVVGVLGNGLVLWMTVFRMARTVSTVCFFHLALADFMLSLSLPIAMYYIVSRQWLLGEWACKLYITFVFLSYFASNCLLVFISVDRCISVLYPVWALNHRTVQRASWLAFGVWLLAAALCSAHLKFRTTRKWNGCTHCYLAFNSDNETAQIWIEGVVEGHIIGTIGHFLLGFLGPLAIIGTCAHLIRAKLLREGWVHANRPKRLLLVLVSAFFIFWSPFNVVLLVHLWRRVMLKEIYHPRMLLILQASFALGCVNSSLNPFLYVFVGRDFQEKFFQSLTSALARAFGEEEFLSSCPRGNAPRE
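Agonism was scored by beta-Gal fragment complementation (chemiluminescent read, 1 h detection at ambient temperature) reporting beta-arrestin binding to GPR32 in engineered CHO-K1 cells. Compound treatment lasted 90 min at 37 C, normalized to a DMSO basal control.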
HTT-AS act – activators of huntingtin-antisense promoter activity; HEK293 HTT-AS promoter firefly luciferase reporter, 24 h; response scale: percent change from vehicle, -100% = no light; Potency, µM (series often up to 57.5 µM), for the others: at the highest dose activity change, positive = activation, actives largely listed as activators; 0.24% of 48,000 active; AID 1508624; also: potency is read from the fitted curve at half-maximal effect; nearly all actives have a fitted effect of over 55% in size
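Firefly luciferase readout (Dual-Glo, 10 min RT) after 24 h, 37 °C compound exposure (final up to 57.5 uM) of HEK293 reporter cells cultured 24 h beforehand; PTC124 at 50 uM final as control inhibitor; activity scaled vehicle 0%, zero RLU -100%.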
HTT promoter inh – HTT promoter inhibition; HEK293 HTT promoter firefly luciferase reporter, 24 h; Potency, µM (top dose mostly 57.5 µM), for the others: top-dose activity change, negative = inhibition, most hits filed as inhibitors; 0.93% of 48,000 active; also: potency is read from the fitted curve at half-maximal effect; nearly all actives have a fitted effect of over 50% in size
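HEK293 Fluc reporter, 2,500 cells/well, 24 h pre-culture; cpds up to 57.5 uM final, 24 h 37 degrees C; Dual-Glo, 10 min RT; normalized vehicle = 0%, zero RLU = -100%.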
* hit, by the source's call; [ ] = remark or other dose. A selection: hits, their analogues and other compounds. The true share with any hit is near 3.7%. Unless noted, calls follow the shape of the dose curve; as a rule, active = well fitted curve in the direction sought with a large enough effect; inconclusive = small, poorly fitted or top-dose-only effect, or another doubt; inactive = no such curve, though single readings can be large; an effect the other way counts as inactive or inconclusive.

How did CN(C[C@@H]1COCCO1)S(=O)(=O)Nc1ccc2ccc3ncc(-c4cnn(C)c4)cc3c(=O)c2c1 do in these assays?
HTT-AS act: -1.0%; HTT promoter inh: 14.8%

Results for O=C(Cc1ccc(Cl)cc1)Nc1ccc2nn(-c3ccccc3)nc2c1 ?
DRV1 agonist: 84.5*; HTT-AS act: 19.5%; HTT promoter inh: 13.5%

Results for Cn1nc(-c2ccc(C(=O)Nc3ccc(OC(F)(F)F)cc3)cc2)c2ccccc2c1=O ?
DRV1 agonist: 14.8; HTT-AS act: -46.7%; HTT promoter inh: 10µM*

How did Cc1ccc(Cn2c(CO)cnc2SCc2ccc(F)cc2)cc1 do in these assays?
DRV1 agonist: 13.7; HTT-AS act: -23.5%; HTT promoter inh: inconclusive

What do the screens show for `COC(=O)c1ccc(CNC(=O)c2nc(Cn3nc(C)c(Br)c3C)no2)cc1`?
DRV1 agonist: 9.8; HTT-AS act: -17.0%; HTT promoter inh: -11.9%

How did O=C1OC2(c3ccccc31)c1cc(I)c(O)c(I)c1Oc1c2cc(I)c(O)c1I do in these assays?
DRV1 agonist: -63.6; HTT-AS act: -24.9%; HTT promoter inh: -6.8%

Results for Cc1nn(-c2ccccc2)c2c1N(CCCC(=O)NCc1ccc(OC(C)C)cc1)C(=O)CS2 ?
DRV1 agonist: -14.5; HTT-AS act: -43.0%; HTT promoter inh: 14.1µM*

What do the screens show for `CCOc1ccc(-c2nc(CSCC(=O)NCCc3ccccc3)c(C)o2)cc1`?
DRV1 agonist: -5.9; HTT-AS act: -49.5%; HTT promoter inh: 7.08µM*

Results for CCOC(=O)c1ccc(NC(=O)COc2cccc3c(=O)n(C)ccc23)cc1 ?
DRV1 agonist: 68.7*; HTT-AS act: -45.2%; HTT promoter inh: inconclusive

Results for Cn1cc(C(=O)O)c(=O)c2cc(S(=O)(=O)N3CCCCC3)ccc21 ?
DRV1 agonist: -16.3; HTT-AS act: -6.4%; HTT promoter inh: -34.4%

Results for Cc1cc(-c2ccc(C)c(S(=O)(=O)N3CCOc4ccc(Cl)cc43)c2)on1 ?
DRV1 agonist: -1.7; HTT-AS act: -34.6%; HTT promoter inh: 28.2µM*

How did NC(=O)C1(N2CCCCC2)CCN(CCCN2c3ccccc3CCc3ccc(Cl)cc32)CC1 do in these assays?
DRV1 agonist: inconclusive; HTT-AS act: -37.8%; HTT promoter inh: inconclusive

How did COc1ccc(CN2CCc3c(c(=O)n4ncc(C(=O)N5CCN(c6ccc(F)cc6)CC5)c4n3C)C2)cc1 do in these assays?
DRV1 agonist: -10.0; HTT-AS act: -50.7%; HTT promoter inh: 12.6µM*

Results for CCOC(=O)C1=C(CN2CCN(c3ccc(OC)cc3)CC2)NC(=O)NC1c1ccc(OC)cc1 (stereo unspecified) ?
DRV1 agonist: -17.5; HTT-AS act: -24.5%; HTT promoter inh: inconclusive

What do the screens show for `C[C@@H](O)[C@H]1C(=O)N2C(C(=O)O)=C([C@H]3CCCO3)S[C@H]12`?
DRV1 agonist: -3.8; HTT-AS act: 2.1%; HTT promoter inh: -2.0%

Results for Cc1nc(N2CCCC2)ncc1C(=O)N1CCN(c2ccc(Cl)cc2)CC1 ?
DRV1 agonist: 3.8; HTT-AS act: -16.9%; HTT promoter inh: -29.5%

Results for COc1ccc(NC(=O)CC2C(=O)N(c3ccc(C)cc3)C(=O)N2CCc2ccccc2)cc1 (stereo unspecified) ?
DRV1 agonist: -2.6; HTT-AS act: 0.0%; HTT promoter inh: -33.7%

Results for CC(=O)Nc1cccc(NC(=O)CSc2nccn2Cc2ccco2)c1 ?
DRV1 agonist: -0.2; HTT-AS act: -3.4%; HTT promoter inh: inconclusive

What do the screens show for `O=[N+]([O-])c1ccc2c(c1)S(=O)(=O)C=C2`?
DRV1 agonist: -6.2

Results for C=CC[C@@H]1C=C(C)C[C@H](C)C[C@H](OC)[C@H]2O[C@@](O)(C(=O)C(=O)N3CCCC[C@H]3C(=O)O[C@H](C(C)=C[C@@H]3CC[C@H](O)[C@H](OC)C3)[C@@H](C)[C@@H](O)CC1=O)[C@@H](C)C[C@@H]2OC ?
HTT-AS act: -26.4%; HTT promoter inh: inconclusive

How did COc1cccc(C(=O)N2CCC(c3nc4ccccc4s3)CC2)c1 do in these assays?
DRV1 agonist: 95.0*; HTT-AS act: -13.7%; HTT promoter inh: inconclusive

What do the screens show for `CCOC(=O)Cn1cccc1-c1nc(-c2ccc(OC)cc2)c(-c2ccc(OC)cc2)s1`?
DRV1 agonist: 23.1; HTT-AS act: -5.7%; HTT promoter inh: -6.6%

How did CCc1c(C(=O)NCCc2ccc(N3CCCCC3)cc2)[nH]c2ccc(Cl)cc12 do in these assays?
DRV1 agonist: -15.3

How did O=C(Nc1cccc(C(F)(F)F)c1)c1cc(-c2ccc(Cl)cc2)on1 do in these assays?
DRV1 agonist: inconclusive; HTT-AS act: -7.8%; HTT promoter inh: -5.7%

Results for O=C1OC2(c3ccc(O)cc3Oc3cc(O)ccc32)c2ccccc21 ?
DRV1 agonist: 110.6*; HTT-AS act: -7.2%; HTT promoter inh: 9.3%

What do the screens show for `CCCN1CCN(CCCNC(=O)c2ccc3c(c2)sc2nc(-c4ccc(C)cc4)cn23)CC1`?
DRV1 agonist: -7.9; HTT-AS act: -1.4%; HTT promoter inh: -29.9%

How did Cc1cccc(NC(=O)CSc2cn(CC(=O)N3CCCCCC3)c3ccccc23)c1 do in these assays?
DRV1 agonist: -12.8; HTT-AS act: -16.6%; HTT promoter inh: -10.9%

How did Clc1cccc(-n2ncc3c(NCCCN4CCOCC4)ncnc32)c1 do in these assays?
DRV1 agonist: 84.6*; HTT-AS act: 2.8%; HTT promoter inh: -7.8%

Results for CN(CCCN1c2ccccc2CCc2ccccc21)CC(=O)c1ccc(Cl)cc1 ?
DRV1 agonist: 108.9*; HTT-AS act: 2.6%; HTT promoter inh: 0.3%

How did CC1=C(c2ccc(Cl)cc2)S(=O)(=O)N=C1N1CCN(c2cccc(C)c2)C(C)C1 (stereo unspecified) do in these assays?
DRV1 agonist: 1.6; HTT-AS act: -22.6%; HTT promoter inh: inconclusive

What do the screens show for `CC1(C)Cc2c(-c3ccccc3)c(-c3ccc(Cl)cc3)c(CC(=O)O)n2C1`?
HTT-AS act: -31.4%; HTT promoter inh: -21.8%

Results for O=C(NCCc1ccccc1)c1ccc2c(c1)N(Cc1ccc(F)cc1Cl)C(=O)CS2 ?
DRV1 agonist: 107.8*; HTT-AS act: -14.4%; HTT promoter inh: -13.8%

How did CC(C)(C)c1ccc(S(=O)(=O)c2cnc(SCC(=O)Nc3ccc(F)c(Cl)c3)[nH]c2=O)cc1 do in these assays?
DRV1 agonist: -13.2; HTT-AS act: -9.8%; HTT promoter inh: 3.7%

How did CCN1CCC(N(Cc2ccc3c(c2)OCO3)C(=O)Nc2cccc(C)c2C)CC1 do in these assays?
DRV1 agonist: -6.8; HTT-AS act: -6.5%; HTT promoter inh: -4.6%

How did CCc1nc(SCc2cc(=O)c3cc(C)ccc3[nH]2)n[nH]1 do in these assays?
DRV1 agonist: -0.2; HTT-AS act: -15.2%; HTT promoter inh: -1.0%

High-throughput results as filed in PubChem.
